Screening data as filed in PubChem BioAssay.
An excerpt weighted towards active compounds, which were near 2.7% of everything screened.
rCAG binder: binds r(CAG) RNA repeats; inhibition, % at 3 µM; r(CAG) RNA repeat, TO-PRO-1 dye displacement fluorescence; AID 651821; 370,000 tested, 1.3% active;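 active = inhibition above the plate cutoff, the mean of all test compounds on that plate plus 3 SD, cut at about 35% in these data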;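 also: 0% = DMSO alone and 100% = 100 µM mitoxantrone as full dye displacement; higher means more dye released from RNA so lower well fluorescence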
MsrA act: activates bovine MsrA enzyme. purified bovine MsrA, absorbance read-out. activation, % at 10.6 µM. 360,000 tested, 0.3% active; in the data active = activation above about 7.5%;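 also: 0% = vehicle and 100% = reference activator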
MsrA inh: inhibitors of bovine MsrA | purified bovine MsrA, absorbance read-out | AID 651718 | inhibition, % at 15.5 µM | 360,000 tested, 0.75% active;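 also: 0% = vehicle wells with enzyme and 100% = reference inhibitor wells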
NadD block: NadD (S. aureus) enzyme inhibition | 360,000 tested, 0.78% active | AID 602399 | purified NadD enzyme, colorimetric absorbance read-out | inhibition, % at 20 µM; in the data active = inhibition above about 26%
MsrA conf: bovine MsrA inhibition, confirmed. shares compounds with MsrA inh. inhibition, % at 15.5 µM. 2,300 tested, 41% active. AID 651822. purified bovine MsrA, absorbance read-out;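 also: coupled to thioredoxin reductase with NADPH and selenocystamine and DMSO as substrate; 0% = vehicle only and 100% = full effect of reference inhibitor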
Starred values were filed as active, the others as inactive; nt = not tested or not shown. Rule as the data show it, unless noted: active = inhibition above about 4.5%; inactive = the rest.

SMILES	rCAG binder	MsrA act	MsrA inh	NadD block	MsrA conf
NC(Cc1ccccc1)c1csc(NC(=O)Nc2ccccc2Oc2ccccc2)n1 (stereo unspecified)	18	-2	0	25	nt
O=c1[nH]c(/C=C\c2ccc(O)cc2)nc(O)c1[N+](=O)[O-]	16	-4	4	-1	nt
COc1ccc(CCN2CC(C(=O)NC3CCCCC3)CC2=O)cc1OC (stereo unspecified)	-4	-3	0	-1	nt
O=C(NCc1ccccc1)[C@@H]1CCCN1C(=O)[C@H]1CCCN1C(=O)c1ccccc1Cl	1	nt	-1	nt	nt
N#Cc1c(N2CCCC2)ccc(Br)c1Cl	1	-11	6.0*	-7	9.0*
Cc1ccccc1-c1cnc(C(O)c2c(C)cccc2C)[nH]1 (stereo unspecified)	1	-5	2	-5	nt
O=C(c1cc(Br)c(Br)s1)N1CCOCC1	-1	-4	0	3	nt
Cc1cccc(/C=C2/Sc3ccc(C(=O)NCCN4CCCC4)cc3NC2=O)c1	18	1	2	12	nt
O=C(N/N=C/c1c[nH]c2ccccc12)c1[nH]c2ccc(Br)cc2c1-c1ccccc1	28	-8	5.1*	23	4
CCC(=O)N/N=C/c1ccc(-c2ccc([N+](=O)[O-])cc2)o1	2	-10	2	-7	nt
CCCN(CCC)C1=CC(=[N+]2CCCC2)CC(C)(C)C1	-1	-9	5.1*	14	4
CN1OC[C@@H]2CN(Cc3ccc(Cl)cc3)[C@H](c3ccc(-n4ccnc4)cc3)C[C@@H]21	1	-6	1	6	nt
COc1ccccc1C(=O)NS(=O)(=O)c1ccc(C)cc1	0	-1	0	-8	nt
CC(C(=O)N1CCN(Cc2ccccc2)CC1)n1ncn2cccc2c1=O (stereo unspecified)	0	-1	0	-8	nt
CC1=CC(=C(C#N)C#N)C=C(C)N1CCN1CCN(C(=O)Nc2cccc(Cl)c2)CC1	4	-3	5.0*	3	4.6*
COC(=O)c1c(C(=O)OC)c(-c2ccc(F)cc2)n2c1CSC2	6	-3	5.6*	-3	2
O=C(OC12CCCN(C1)/C(=C/c1ccc(Cl)cc1)C2)c1ccc(Cl)cc1 (stereo unspecified)	6	nt	nt	nt	nt
O=c1c2ccccc2nc2ccc(NCc3cccs3)nn12	1	-3	1	6	nt
O=c1cc(-c2ccccc2)oc2cc(OCc3ccccc3)cc(O)c12	3	-2	0	-1	nt
CCCNC(=O)c1ccc(N2CCC3(CC2)CC(c2cccc(Br)c2)=NO3)c(NC(=O)c2cccc(C)c2)c1	13	0	1	12	nt
C=CCn1c(-c2csc(-c3ccccc3)n2)n[nH]c1=S	12	0	5.4*	13	3
CCc1n[nH]c(=S)n1/N=C/c1cc(Br)c(OC)cc1OC	12	-5	16*	-3	10*
CCC(=O)c1ccc(/C=C/c2nc3ccccc3n2C)o1	8	-6	5.2*	12	2
Cc1cc(F)ccc1-c1cc(C(=O)NC(C)C)[nH]n1	1	-10	-1	-2	nt
Cc1ccccc1C1=NC(C(F)(F)F)(C(F)(F)F)c2c(n(C)c(=O)n(C)c2=O)N1	1	-6	5.4*	-2	3
SMILES	rCAG binder	MsrA act	MsrA inh	NadD block	MsrA conf
CCOC(=O)N1CCN(C(=O)c2ccc3nc4ccsc4c(=O)n3c2)CC1	-1	-3	5.1*	-4	2
Cc1ccc(C)c(NC(=O)/C(C#N)=C/c2ccc[nH]2)c1	-1	-6	9.3*	-5	11*
O=C(CCC(=O)N1CCN(c2ccccn2)CC1)c1ccc(Cl)s1	18	-2	0	-1	nt
CN(C)c1ccc(/C=N/NC(=O)c2ccco2)cc1	1	-3	4.7*	3	5.1*
Cc1cccc(S(=O)(=O)NC(=O)C2(C)CCN2C(=O)c2ccc(C3CCCCC3)cc2)c1 (stereo unspecified)	20	-5	-2	6	nt
COc1ccc(N/N=C(\C=N\O)C(=O)c2ccc(OC)cc2)cc1	17	-6	11*	-4	5.0*
Cc1ccc(C(C)C)c(OCC(=O)NNC(=O)Cc2ccc(S(=O)(=O)N3CCOCC3)s2)c1	16	-1	-1	2	nt
CCOC(=O)N/N=C\C=C\c1ccc2c(c1)OCO2	-5	-5	7.3*	0	4.7*
O=c1/c(=C/c2ccco2)sc2n1CN(c1cccc(Br)c1)CN=2	2	7	5.2*	3	2
C/C(=N\Nc1ccc(S(N)(=O)=O)cc1[N+](=O)[O-])c1ccccc1O	10	-15	9.9*	1	4.7*
O=C(O)/C=C/c1cn(-c2ccccc2)nc1-c1cccc([N+](=O)[O-])c1	12	-2	-1	-5	nt
Cn1c(C(C#N)C(=O)c2ccco2)nc2ccccc21 (stereo unspecified)	3	-3	5.1*	0	5.5*
CCc1n[nH]c(=S)n1/N=C/c1ccc(-c2ccc(Br)cc2)o1	13	-10	1	2	nt
O=C(NC1=NCCS1)c1ccccc1OCc1ccc(F)cc1	-3	-10	1	-8	nt
O=C(N/N=C/c1ccc2c(c1)OCO2)c1ccc(Br)o1	0	-4	7.5*	1	8.3*
COP(=O)(OC)OC(C(=O)c1ccccc1)c1ccc(Cl)cc1 (stereo unspecified)	-2	nt	2	nt	nt
CN(C)c1ccc(/C=N/NC(=O)c2ccc3c(c2)OCCO3)cc1	-3	-4	5.0*	1	5.5*
Cc1csc(Nc2nc(N)c(C(=O)Nc3ccccc3)o2)n1	2	-4	5.7*	-4	5.0*
COc1ccc2c(c1)CO[C@H]([C@H](O)COC(C)=O)[C@H]2/C=C/c1ccccc1	3	nt	nt	nt	nt
CC(=O)Oc1ccc2c(=O)c(/C=N/c3cc(=O)[nH]c(=S)[nH]3)coc2c1	12	-1	5.5*	1	4
COc1ccc(Br)cc1/C=N/NC(=O)c1ccc(COc2ccc3c(c2)CCC3)o1	1	-4	1	24	nt
COc1ccc2[nH]c(C(=O)N/N=C/c3ccc(O)cc3O)cc2c1	16	-4	6.3*	0	4
NCC(=O)Nc1ccc(Cl)cc1C(=O)c1ccc[nH]1	-2	-12	5.0*	-4	1
CN(C)C(=S)Nc1cccc(-c2n[nH]c(=S)o2)c1	1	-1	0	7	nt
Cc1nc2nc(-c3cccs3)[nH]c2cc1Br	1	1	7.0*	-7	4
Cc1ccc(NC(=O)CN(C)C(=O)CSc2nc(C)cs2)cc1	-3	-8	0	-4	nt
Cc1ccc(C(=O)C2=C(O)C(=O)N(CCCN3CCOCC3)C23C(=O)N(C)c2ccccc23)o1 (stereo unspecified)	11	-1	10*	-3	6.2*
O=[N+]([O-])c1ccc2[nH]c(O)c(N=NC3CS(=O)(=O)CC3O)c2c1 (stereo unspecified)	1	-5	5.2*	2	5.0*
Cc1ccc(-n2c(N)c(C#N)c(-c3ccccc3)c(C#N)c2=O)cc1	5	-5	4.9*	-5	2
CCOC(=O)c1cc(C)nc(SC)c1C#N	1	-2	0	-1	nt
